Measured values reported in ChEMBL document CHEMBL2218924, “A broad activity screen in support of a chemogenomic map for kinase signalling research and drug discovery” (Biochem J, 2013).

Legend:
[1] = molecular target: Mitogen-activated protein kinase 10 (Homo sapiens) (UniProt P53779); details: at 10 µM
[2] = molecular target: Vascular endothelial growth factor receptor 2 (Homo sapiens) (UniProt P35968); details: at 1 µM
[3] = molecular target: Vascular endothelial growth factor receptor 2 (Homo sapiens) (UniProt P35968); details: at 10 µM
[4] = molecular target: LIM domain kinase 1 (Homo sapiens) (UniProt P53667); details: at 1 µM
[5] = molecular target: LIM domain kinase 1 (Homo sapiens) (UniProt P53667); details: at 10 µM
[6] = molecular target: T1, Serine/threonine-protein kinase STK11 (Homo sapiens) (UniProt Q15831); details: at 1 µM
T1 sequence (whole entry): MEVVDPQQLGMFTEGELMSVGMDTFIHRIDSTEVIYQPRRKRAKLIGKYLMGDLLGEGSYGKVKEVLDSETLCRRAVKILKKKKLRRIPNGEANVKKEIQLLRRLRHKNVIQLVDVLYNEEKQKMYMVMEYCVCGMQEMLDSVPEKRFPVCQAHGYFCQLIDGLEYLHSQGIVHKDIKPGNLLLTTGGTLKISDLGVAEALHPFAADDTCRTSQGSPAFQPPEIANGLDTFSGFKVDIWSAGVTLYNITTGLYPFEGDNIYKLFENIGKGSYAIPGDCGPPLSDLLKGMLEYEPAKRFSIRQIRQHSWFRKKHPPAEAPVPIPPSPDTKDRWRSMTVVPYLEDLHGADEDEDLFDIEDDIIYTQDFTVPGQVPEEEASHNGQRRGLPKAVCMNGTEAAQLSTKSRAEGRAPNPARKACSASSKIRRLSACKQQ

[7] = molecular target: T1, Serine/threonine-protein kinase STK11 (Homo sapiens); details: at 10 µM
[8] = molecular target: Serine/threonine-protein kinase 10 (Homo sapiens) (UniProt O94804); details: at 1 µM
[9] = molecular target: Serine/threonine-protein kinase 10 (Homo sapiens) (UniProt O94804); details: at 10 µM
[10] = molecular target: Tyrosine-protein kinase Lck (Homo sapiens) (UniProt P06239); details: at 1 µM
Chain of Tyrosine-protein kinase Lck (Homo sapiens) (P06239 2-509 limits assumed): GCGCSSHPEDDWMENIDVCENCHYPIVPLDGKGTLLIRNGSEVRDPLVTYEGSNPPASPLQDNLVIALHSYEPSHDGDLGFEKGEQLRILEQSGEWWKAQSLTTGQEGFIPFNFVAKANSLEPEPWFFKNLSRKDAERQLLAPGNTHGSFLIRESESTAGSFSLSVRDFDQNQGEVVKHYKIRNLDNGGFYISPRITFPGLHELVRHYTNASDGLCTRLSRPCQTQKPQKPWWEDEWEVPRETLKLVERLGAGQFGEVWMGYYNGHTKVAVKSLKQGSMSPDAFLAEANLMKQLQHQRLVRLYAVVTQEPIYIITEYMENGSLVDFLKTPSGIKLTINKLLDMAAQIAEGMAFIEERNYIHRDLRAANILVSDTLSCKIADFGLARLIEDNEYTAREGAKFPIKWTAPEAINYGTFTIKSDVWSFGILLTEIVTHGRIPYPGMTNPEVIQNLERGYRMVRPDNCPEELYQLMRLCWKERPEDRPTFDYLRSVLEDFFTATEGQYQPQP

Chain of Vascular endothelial growth factor receptor 2 (Homo sapiens) (P35968 whole entry, the tested form may be a part): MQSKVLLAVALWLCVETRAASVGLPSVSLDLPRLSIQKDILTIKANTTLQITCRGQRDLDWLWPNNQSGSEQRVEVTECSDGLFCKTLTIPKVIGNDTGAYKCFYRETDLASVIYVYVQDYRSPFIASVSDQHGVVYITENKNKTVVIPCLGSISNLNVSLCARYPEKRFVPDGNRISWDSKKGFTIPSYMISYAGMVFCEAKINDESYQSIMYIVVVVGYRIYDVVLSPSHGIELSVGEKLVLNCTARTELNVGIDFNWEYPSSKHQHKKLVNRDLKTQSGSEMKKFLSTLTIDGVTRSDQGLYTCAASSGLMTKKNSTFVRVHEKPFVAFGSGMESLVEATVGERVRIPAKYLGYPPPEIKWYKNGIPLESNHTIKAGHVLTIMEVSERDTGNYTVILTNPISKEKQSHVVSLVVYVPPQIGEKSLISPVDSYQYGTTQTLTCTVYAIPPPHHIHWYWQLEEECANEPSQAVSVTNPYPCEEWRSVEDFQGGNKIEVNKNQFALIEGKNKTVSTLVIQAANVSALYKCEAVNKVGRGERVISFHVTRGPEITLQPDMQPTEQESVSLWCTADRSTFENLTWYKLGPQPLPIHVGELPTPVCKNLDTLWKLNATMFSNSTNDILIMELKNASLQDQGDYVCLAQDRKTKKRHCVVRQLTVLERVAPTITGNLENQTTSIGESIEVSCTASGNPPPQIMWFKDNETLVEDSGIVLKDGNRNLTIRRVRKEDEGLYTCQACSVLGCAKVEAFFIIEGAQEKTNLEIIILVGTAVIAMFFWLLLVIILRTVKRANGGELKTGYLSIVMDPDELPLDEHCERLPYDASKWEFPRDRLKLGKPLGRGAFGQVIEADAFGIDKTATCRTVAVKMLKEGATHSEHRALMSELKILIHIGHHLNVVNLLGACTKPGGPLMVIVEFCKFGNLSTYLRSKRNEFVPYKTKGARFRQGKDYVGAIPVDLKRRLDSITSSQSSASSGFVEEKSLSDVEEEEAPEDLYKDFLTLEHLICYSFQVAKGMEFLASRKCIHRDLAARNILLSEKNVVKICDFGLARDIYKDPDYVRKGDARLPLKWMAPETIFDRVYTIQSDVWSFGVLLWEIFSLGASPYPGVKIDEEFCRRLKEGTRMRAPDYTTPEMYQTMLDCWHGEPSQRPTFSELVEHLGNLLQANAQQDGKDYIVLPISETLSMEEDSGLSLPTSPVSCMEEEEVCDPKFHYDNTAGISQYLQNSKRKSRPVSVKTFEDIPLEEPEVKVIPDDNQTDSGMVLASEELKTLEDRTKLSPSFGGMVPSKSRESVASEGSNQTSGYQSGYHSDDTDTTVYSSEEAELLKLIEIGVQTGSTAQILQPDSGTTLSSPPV
Chain of LIM domain kinase 1 (Homo sapiens) (P53667 whole entry, looked up, the tested form may be a part): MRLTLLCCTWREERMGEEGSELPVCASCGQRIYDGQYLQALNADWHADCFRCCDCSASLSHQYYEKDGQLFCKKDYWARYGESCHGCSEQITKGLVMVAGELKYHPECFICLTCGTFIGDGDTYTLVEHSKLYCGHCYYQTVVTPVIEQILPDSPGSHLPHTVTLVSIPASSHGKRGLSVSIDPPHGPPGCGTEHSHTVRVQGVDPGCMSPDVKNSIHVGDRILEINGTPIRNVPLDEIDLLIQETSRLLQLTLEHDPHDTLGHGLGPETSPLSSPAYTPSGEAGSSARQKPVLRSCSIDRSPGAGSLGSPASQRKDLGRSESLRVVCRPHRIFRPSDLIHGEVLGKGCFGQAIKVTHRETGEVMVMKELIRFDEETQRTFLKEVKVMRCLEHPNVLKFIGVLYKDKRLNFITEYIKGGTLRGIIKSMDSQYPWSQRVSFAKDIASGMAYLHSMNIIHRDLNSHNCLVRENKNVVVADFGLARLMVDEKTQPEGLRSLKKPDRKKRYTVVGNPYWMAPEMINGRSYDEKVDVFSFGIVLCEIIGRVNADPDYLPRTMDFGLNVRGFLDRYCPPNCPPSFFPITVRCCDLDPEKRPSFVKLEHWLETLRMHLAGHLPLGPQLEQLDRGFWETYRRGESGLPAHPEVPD
Chain of Mitogen-activated protein kinase 10 (Homo sapiens) (P53779 whole entry): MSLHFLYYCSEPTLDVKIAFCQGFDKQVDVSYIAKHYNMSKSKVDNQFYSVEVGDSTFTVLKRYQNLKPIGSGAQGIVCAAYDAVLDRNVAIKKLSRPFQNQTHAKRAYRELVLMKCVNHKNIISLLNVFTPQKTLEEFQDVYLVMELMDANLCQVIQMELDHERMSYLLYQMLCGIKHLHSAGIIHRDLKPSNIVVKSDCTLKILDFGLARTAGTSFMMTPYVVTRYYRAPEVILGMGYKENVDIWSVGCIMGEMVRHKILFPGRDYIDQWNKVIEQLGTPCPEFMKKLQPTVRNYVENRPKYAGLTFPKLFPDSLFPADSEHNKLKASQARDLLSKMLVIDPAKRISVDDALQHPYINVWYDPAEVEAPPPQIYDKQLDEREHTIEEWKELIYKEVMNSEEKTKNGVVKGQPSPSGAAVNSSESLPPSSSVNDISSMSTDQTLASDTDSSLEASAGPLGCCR
Chain of Serine/threonine-protein kinase 10 (Homo sapiens) (O94804 whole entry, looked up): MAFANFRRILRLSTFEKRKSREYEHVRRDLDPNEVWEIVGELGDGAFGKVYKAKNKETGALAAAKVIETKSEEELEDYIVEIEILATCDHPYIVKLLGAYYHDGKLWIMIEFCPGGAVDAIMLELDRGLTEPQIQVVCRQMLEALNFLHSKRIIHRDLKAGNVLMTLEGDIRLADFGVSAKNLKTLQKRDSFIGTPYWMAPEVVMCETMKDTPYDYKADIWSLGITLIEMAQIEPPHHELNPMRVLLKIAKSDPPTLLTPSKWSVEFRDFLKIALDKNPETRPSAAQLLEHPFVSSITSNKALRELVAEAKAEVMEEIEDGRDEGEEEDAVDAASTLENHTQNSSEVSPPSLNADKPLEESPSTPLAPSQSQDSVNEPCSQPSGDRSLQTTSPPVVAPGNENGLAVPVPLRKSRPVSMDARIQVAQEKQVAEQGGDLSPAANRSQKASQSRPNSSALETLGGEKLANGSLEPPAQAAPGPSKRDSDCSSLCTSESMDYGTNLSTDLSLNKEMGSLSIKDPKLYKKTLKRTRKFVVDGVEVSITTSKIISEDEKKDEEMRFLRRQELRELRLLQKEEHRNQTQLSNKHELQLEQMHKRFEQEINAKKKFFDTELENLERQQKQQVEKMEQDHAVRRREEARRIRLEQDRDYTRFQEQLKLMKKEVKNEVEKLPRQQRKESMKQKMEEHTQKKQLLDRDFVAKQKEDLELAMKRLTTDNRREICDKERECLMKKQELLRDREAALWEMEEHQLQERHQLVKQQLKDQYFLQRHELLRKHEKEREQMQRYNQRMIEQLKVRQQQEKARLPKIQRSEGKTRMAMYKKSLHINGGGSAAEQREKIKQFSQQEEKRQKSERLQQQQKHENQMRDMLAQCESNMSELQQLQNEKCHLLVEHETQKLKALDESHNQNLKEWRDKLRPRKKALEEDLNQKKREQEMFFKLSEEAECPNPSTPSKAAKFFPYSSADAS

| Compound | residual activity [1] [%] | residual activity [2] [%] | residual activity [3] [%] | residual activity [4] [%] | residual activity [5] [%] | residual activity [6] [%] | residual activity [7] [%] | residual activity [8] [%] | residual activity [9] [%] | residual activity [10] [%] |
| --- | --- | --- | --- | --- | --- | --- | --- | --- | --- | --- |
| Cc1cc2ncc(-c3ccccc3)nc2cc1C | 70 | 92 | 79 | 109 | 93 | 108 | 99 | 89 | 93 | – |
| COc1ccc(CNc2nc(N(CCO)CCO)nc3c2ncn3C(C)C)cc1 | 70 | 79 | 74 | 90 | 88 | 126 | 73 | 101 | 88 | 62 |
| O=Nc1c(-c2c(O)[nH]c3ccccc23)[nH]c2ccccc12 | -2 | 4 | 1 | 61 | 21 | 83 | 44 | 66 | 71 | 13 |
| COc1ccc(C(=O)Nc2sc3c(c2C(N)=O)CCCC3)cc1OC | 69 | 71 | 75 | 102 | 86 | 104 | 105 | 100 | 87 | 100 |
| Nc1ccc2ncnc(NCCc3ccc(Oc4ccccc4)cc3)c2c1 | 80 | 79 | 53 | 106 | 80 | 105 | 94 | 92 | 75 | 76 |
| CO[C@@H]1[C@H](N(C)C(=O)c2ccccc2)C[C@H]2O[C@]1(C)n1c3ccccc3c3c4c(c5c6ccccc6n2c5c31)C(=O)NC4 | 27 | 3 | 2 | 22 | 4 | 95 | 93 | 21 | 9 | 13 |
| Cc1nc(-c2ccccc2)c(-c2ccncc2)o1 | 19 | 95 | 78 | 106 | 86 | 111 | 100 | 119 | 105 | 92 |
| O=C(O)c1ccc2c3c1cccc3c(=O)n1c3ccccc3nc21 | 34 | 41 | 56 | 101 | 89 | 107 | 95 | 60 | 39 | 83 |
| Cc1ccc(S(=O)(=O)/C=C/C#N)cc1 | 84 | 101 | 95 | 92 | 92 | 94 | 100 | 109 | 108 | 96 |
| O=C1c2ccccc2-[n+]2ccc3c([nH]c4ccccc43)c21 | 62 | 88 | 78 | 91 | 88 | 100 | 97 | 94 | 90 | 85 |
| CC#CC(=O)Nc1cc2c(Nc3ccc(F)c(Cl)c3)ncnc2cn1 | 61 | 107 | 86 | 100 | 91 | 102 | 98 | 96 | 86 | 105 |
| Nc1n[nH]c2nnc(-c3c(-c4ccccc4)nn4ccccc34)cc12 | 0 | 86 | 59 | 82 | 85 | 91 | 94 | 80 | 29 | 88 |
| O=C(Nc1cccc(Nc2cc(Nc3cccc(C(F)(F)F)c3)ncn2)c1)C1CC1 | 52 | 96 | 75 | 87 | 31 | 102 | 96 | 92 | 57 | 72 |
| O=c1c2ccccc2[nH]c(=S)n1CCN1CCC(=C(c2ccc(F)cc2)c2ccc(F)cc2)CC1 | 54 | 103 | 90 | 119 | 93 | 123 | 128 | 107 | 97 | 144 |
| CC(C)n1cnc2c(NCc3ccccc3)nc(NCCCO)nc21 | 58 | 98 | 93 | 92 | 88 | 105 | 101 | 102 | 96 | 89 |
| Oc1n[nH]c2nnc(-c3c(-c4ccccc4)nn4ccccc34)cc12 | 43 | 93 | 89 | 77 | 87 | 91 | 96 | 100 | 79 | 88 |
| Cn1nc2c3c(cccc31)C(=O)c1ccccc1-2 | 9 | 84 | 45 | 86 | 80 | 102 | 84 | 73 | 68 | – |
| COc1ccc(S(=O)(=O)N(CCO)c2ccccc2CN(C)C/C=C/c2ccc(Cl)cc2)cc1 | 88 | 100 | 95 | 93 | 83 | 100 | 93 | 107 | 89 | 80 |

| Compound | residual activity [1] [%] | residual activity [2] [%] | residual activity [3] [%] | residual activity [4] [%] | residual activity [5] [%] | residual activity [6] [%] | residual activity [7] [%] | residual activity [8] [%] | residual activity [9] [%] | residual activity [10] [%] |
| --- | --- | --- | --- | --- | --- | --- | --- | --- | --- | --- |
| O=C1NC(=O)/C(=C/c2ccc3c(c2)OC(F)(F)O3)S1 | 83 | 105 | 97 | 110 | 88 | 102 | 94 | 89 | 89 | 125 |
| COc1cc2ncnc(N3CCN(C(=O)Nc4ccc(Oc5ccccc5)cc4)CC3)c2cc1OC | 89 | 80 | 38 | 54 | 14 | 99 | 89 | 90 | 85 | 98 |
| O=C1NC(=O)/C(=C\c2ccc3nccnc3c2)S1 | 104 | 87 | 63 | 91 | 81 | 90 | 78 | 71 | 35 | 108 |
| Oc1c2ccccc2c2c3c(cccc13)N=N2 | -6 | 17 | 3 | 64 | 30 | 75 | 41 | 87 | 62 | 70 |
| O=c1cc(-c2cccc3c2Sc2ccccc2S3)oc(N2CCOCC2)c1 | 89 | 90 | 89 | 98 | 92 | 95 | 99 | 98 | 101 | 103 |
| O=C(Nc1cccc(Nc2nccc(Nc3cccc(C(F)(F)F)c3)n2)c1)C1CC1 | -3 | 81 | 25 | 26 | 4 | 100 | 94 | 66 | 44 | 73 |
| Cc1nc2cc3nc(-c4cccs4)cnc3cc2n1C | 107 | 36 | 5 | 116 | 99 | 97 | 107 | 107 | 99 | 112 |
| Nc1nc(Nc2ccc(S(N)(=O)=O)cc2)nn1C(=S)Nc1c(F)cccc1F | 3 | 0 | 0 | 5 | 2 | 87 | 41 | 0 | 0 | 4 |
| Ic1cccc(CSc2nnc(-c3ccncc3)o2)c1 | 68 | 77 | 65 | 84 | 75 | 96 | 94 | 104 | 95 | 58 |
| Cc1cncc2cccc(S(=O)(=O)N3CCCN(C(=O)CN)C[C@H]3C)c12 | 124 | 99 | 74 | 92 | 51 | 91 | 69 | 54 | 21 | 97 |
| CCOc1cc2ncnc(Nc3cccc(Br)c3)c2cc1OCC | 11 | 54 | 13 | 107 | 49 | 98 | 94 | 23 | 10 | 39 |
| Cc1ccc(NC2=CC(=O)c3sc(C)nc3C2=O)cc1 | 82 | 97 | 89 | 84 | 82 | 98 | 98 | 113 | 105 | 86 |
| NC(=O)c1ccc2[nH]c(-c3ccc(Oc4ccc(Cl)cc4)cc3)nc2c1 | 98 | 84 | 43 | 93 | 55 | 103 | 94 | 83 | 58 | 83 |
| COc1ccc(OC)c2c(=S)c3ccccc3[nH]c12 | 65 | 88 | 97 | 93 | 88 | 97 | 95 | 94 | 89 | 101 |
| c1ccc(-c2n[nH]cc2-c2ccnc3ccccc23)nc1 | 52 | 57 | 23 | 90 | 74 | 96 | 94 | 90 | 93 | 123 |
| CN(C)c1ccc(/C=C2\C(=O)Nc3ccccc32)cc1 | 106 | 4 | 3 | 108 | 89 | 94 | 102 | 100 | 77 | 129 |
| Cn1cnc2cc3c(Nc4cccc(Br)c4)ncnc3cc21 | 9 | 49 | 19 | 105 | 57 | 101 | 99 | 31 | 10 | 42 |
